This note sets out measurements from PubChem BioAssay (Tox21).

Assay [1] can be described thus: qHTS assay for small molecules that induce genotoxicity in human embryonic kidney cells expressing luciferase-tagged ATAD5 (AID 651632). Also: nearly all actives have a fitted effect of over 15% in size. Also: potency is read from the fitted curve at half-maximal effect. As to conditions: HEK293T ATAD5-luciferase induction, 16 h; series mostly up to 83.3 µM. In a few lines: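 HEK293T cells carrying a luciferase reporter tagged to ATAD5 were exposed to compound or DMSO vehicle for 16 hr at 37C, 5% CO2. Amplite was added, and after 30 min at room temperature luciferase activity was read as a marker of ATAD5 induction.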
In general terms: qHTS replaces the single test concentration by a dilution series.

A short description of assay [2]: qHTS assay for small molecule agonists of the p53 signaling pathway - cell viability (AID 651633; calls by dose curve; also: nearly all actives have a fitted effect of over 30% in size; also: potency is read from the fitted curve at half-maximal effect). Particulars: p53RE-bla HCT-116 viability, ATP luminescence, 16 h; series mostly up to 83.3 µM. In a few lines:
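p53RE-bla cells were treated with compound for 16 hours at 37 C. Cytotoxicity was then measured as CellTiter-Glo luminescence after 30 min at room temperature.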

Assay [3] is described as follows: qHTS assay for small molecule disruptors of the mitochondrial membrane potential (AID 720635). Also: potency is read from the fitted curve at half-maximal effect. Particulars: HepG2 mitochondrial membrane potential, Mito-MPS dye ratio; series mostly up to 83.2 µM. An outline of the steps:
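HepG2 cells exposed to compound 1 hr at 37C, then Mito-MPS dye 30 min. Ratio read of aggregate (540/590 nm) versus monomer (490/535 nm) fluorescence.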

The nature of assay [4]: qHTS assay to test for compound auto fluorescence at 590 nm (red) in HepG2 cells (AID 720674). Particulars: HepG2 autofluorescence, red 540/590 nm, 1 h; series mostly up to 46 µM. In a few lines: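 Seeding: 2,000 HepG2 cells/well, MEM/10% FBS, overnight 37 C. Dosing: compound vs DMSO. Incubation: 1 hr, 37 C, 5% CO2. Read: fluorescence 540 ex/590 em, Rose Bengal sodium as red reference.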

Assay [5] is described as follows: qHTS assay to test for compound auto fluorescence at 460 nm (blue) in HEK293 cells (AID 720678). Particulars: blue autofluorescence 405/460 nm; series mostly up to 46 µM. In a few lines: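 Blue read-out at excitation 405 nm and emission 460 nm follows overnight compound exposure of HEK293 cells at 37C in 5% CO2. Activity is given as auto fluorescence equivalency to triamterene.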

The nature of assay [6]: qHTS assay to test for compound auto fluorescence at 590 nm (red) in HEK293 cells (AID 720679). As to conditions: red autofluorescence 540/590 nm; series mostly up to 46 µM. An outline of the steps: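 Red channel, Ex/Em 540/590nm; signal expressed as equivalency to Rose Bengal sodium. HEK293, 2,000 cells/well, 10% dialyzed FBS; 23 nL compound pinned after 4-5 hr attachment; overnight 37C/5% CO2 before reading.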

Assay [7] in a line: qHTS assay for small molecules that induce genotoxicity in human embryonic kidney cells expressing luciferase-tagged ATAD5 - cell viability (AID 651634; calls by dose curve; also: nearly all actives have a fitted effect of over 25% in size; also: potency is read from the fitted curve at half-maximal effect). Particulars: HEK293T ATAD5-luc cells viability, CellTiter-Fluor, 15.5 h; series mostly up to 83.3 µM. In a few lines:
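HEK293T cells expressing luciferase-tagged ATAD5 were exposed to compound or DMSO for 15.5 hr at 37C, 5% CO2. Viability was then read as live-cell protease activity by CellTiter-Fluor fluorescence after 30 min at 37C.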

A short description of assay [8]: qHTS assay for small molecule disruptors of the mitochondrial membrane potential - cell viability (AID 720634; calls by dose curve; also: nearly all actives have a fitted effect of over 20% in size; also: potency is read from the fitted curve at half-maximal effect). Particulars: HepG2 viability, ATP luminescence (CellTiter-Glo), 1 h; series mostly up to 83.2 µM. An outline of the steps:
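HepG2 cells seeded overnight at 37 C, then exposed to compound or DMSO for 1 hr at 37 C, 5% CO2. m-MPI dye added, then CellTiter-Glo for 30 min at room temperature; viability read as ATP luminescence.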

Assay [9] is described as follows: qHTS assay to test for compound auto fluorescence at 535 nm (green) in HepG2 cells (AID 720675). Particulars: green autofluorescence 485/535 nm, 1 h; series mostly up to 46 µM.

Values joined by “and” are separate entries in the source; they are usually repeats but may differ in a detail not shown here. Equal values may be shown once. Records with an inconclusive call do not appear. Active and inactive are the calls of the source. Unless noted, calls follow the shape of the dose curve; as a rule, active = well fitted curve in the direction sought with a large enough effect in the repeat runs; inconclusive = weak or mixed curves; inactive = no such curve, though single readings can be large; an effect the other way counts as inactive or inconclusive.

On to `C=C1C(CCl)(CCl)C2(Cl)C(Cl)C(Cl)C1(Cl)C2(Cl)Cl` (centres undefined), for which the Potency entry in assay [1] and in assay [5] was “inactive” throughout. Besides, the Potency is 10.6 µM (active) and 60.4 µM (active) in assay [2]; 3.76 µM (active) and 4.28 µM (active) in [3]. Besides, the outcome in assay [4] and in assay [6] was inactive.
In the case of `O=C(CCCCCCCCc1cccnc1)N1CCC(C=C(c2ccccc2)c2ccccc2)CC1`, the Potency entry in assay [1], in assay [9] and in assay [5] was “inactive” each time. For the same molecule, the Potency in assay [2] is 24.3 µM (active); in [7] it was 61.1 µM (active); in [8], 19.3 µM (active); in assay [3], 24.3 µM (active). Besides, the outcome in assay [6] was inactive.
Turning to `C/C(=C(/CCO)SSCC1CCCO1)N(C=O)Cc1cnc(C)nc1N` (centres undefined), the Potency entry in [1], in assay [2], in assay [7], in assay [8], in [3] and in [9] was “inactive” in each case. Further, the outcome in [4] and in assay [6] was inactive.
Turning to `CN1CCN(CCCN2c3ccccc3Sc3ccc(Cl)cc32)CC1`, the Potency result in assay [1] and in assay [5] was “inactive” throughout. The Potency in [2] was 29.8 µM (active). The result in assay [4] and in [6] was inactive.
For the molecule `COc1cc2c(cc1OC)[C@@H](Cc1cc(OC)c(OC)c(OC)c1)[N+](C)(CCCOC(=O)CC/C=C/CCC(=O)OCCC[N+]1(C)CCc3cc(OC)c(OC)cc3[C@H]1Cc1cc(OC)c(OC)c(OC)c1)CC2` (some centres undefined), the Potency result in assay [1], in assay [2], in assay [7], in assay [8], in [3] and in assay [9] was “inactive” throughout. Further, the Potency entry in assay [5] was “inactive”. Moreover, the call in assay [4] and in assay [6] was inactive.
Consider `CCC(C)(C)c1ccc(CC(C)CN2C[C@@H](C)O[C@@H](C)C2)cc1` (some centres undefined), for which the Potency result in assay [1], in [8] and in assay [5] was “inactive” throughout. For the same molecule, the Potency was 26.6 µM (active) in [2] and 23.7 µM (active) in assay [3]. Also, the molecule was classed as inactive in [4] and in assay [6].
`COc1c(Br)cc(Br)c(C)c1Br`: the Potency entry in [1], in assay [2], in assay [7], in [8] and in [5] was “inactive” throughout. Further, the molecule was called inactive in assay [4] and in assay [6].
For `CN1CC[C@H](c2c(O)cc(O)c3c(=O)cc(-c4ccccc4Cl)oc23)[C@H](O)C1`, the Potency entry in assay [1], in assay [2], in assay [7], in assay [9] and in assay [5] was “inactive” in each case. Besides, the result in [4] and in assay [6] was inactive.
In the case of `C[C@@H]1C(=O)NC2=Nc3cccc(Cl)c3CN21`, the Potency entry in assay [1], in assay [2], in assay [7], in assay [8], in assay [9] and in assay [5] was “inactive” in each case. Also, the call in [6] was inactive.
`CC[C@@]1([C@@H]2O[C@@H]([C@H]3O[C@@](O)(CO)[C@H](C)C[C@@H]3C)C[C@@H]2C)CC[C@H]([C@]2(C)CC[C@]3(C[C@H](O)[C@@H](C)[C@@H]([C@@H](C)[C@@H](OC)[C@H](C)C(=O)O)O3)O2)O1` (stereo in doubt): the Potency entry in [1], in assay [2] and in [8] was “inactive” throughout. Further, the Potency in assay [7] was 0.596 µM (active). Besides, the outcome in assay [6] was inactive.
`CCCCCCCC[N+](C)(C)CCCCCCCC`: the Potency entry in assay [1], in [2], in [7], in [9] and in [5] was “inactive” each time. Also, the Potency in assay [3] was 21.1 µM (active) and 23.7 µM (active). Besides, the outcome in [4] and in assay [6] was inactive.
As for `Cc1cc(N)c2ccccc2[n+]1CCCCCCCCCC[n+]1c(C)cc(N)c2ccccc21`, the Potency result in [1], in assay [2], in assay [7], in [8], in assay [3] and in assay [9] was “inactive” in each case. Moreover, in assay [5], the Potency result was “inactive”. Further, the call in [4] and in assay [6] was inactive.
As for `C[C@H]1O[C@@H](O[C@H]2CC[C@@]3(C)[C@H](CC[C@@H]4[C@@H]3C[C@@H](O)[C@]3(C)[C@@H](C5=CC(=O)OC5)CC[C@]43O)C2)C[C@H](O)[C@@H]1O[C@H]1C[C@H](O)[C@H](O[C@H]2C[C@H](O)[C@H](O[C@@H]3O[C@H](CO)[C@@H](O)[C@H](O)[C@H]3O)[C@@H](C)O2)[C@@H](C)O1`, the Potency entry in assay [1], in assay [8], in [9] and in [5] was “inactive” each time. The Potency in [7] is 0.531 µM (active); in assay [3], 1.68 µM (active). In addition, the call in assay [4] and in assay [6] was inactive.
On to `SC1CCCCC1`, for which the Potency entry in assay [1], in assay [2], in assay [7], in assay [8], in assay [9] and in [5] was “inactive” in each case. Also, the Potency in assay [3] was 50.5 µM (active). Besides, in assay [6], the outcome was inactive.
With `CN1CCN(CCCN2c3ccccc3Sc3ccc(C(F)(F)F)cc32)CC1`, the Potency entry in assay [1] and in assay [9] was “inactive” throughout. For the same molecule, in assay [2], the Potency is 29.8 µM (active). Further, the call in assay [4] and in [6] was inactive.
For the molecule `NCc1cccc(C2CCN(C(=O)c3ccc(C#Cc4ccccc4F)o3)CC2)c1`, the Potency entry in assay [1], in assay [8], in [3], in assay [9] and in [5] was “inactive” in each case. In [2], the Potency was 61.1 µM (active). Further, the outcome in assay [4] and in [6] was inactive.
With `N#Cc1nc(Cl)c(Cl)c(Cl)c1Cl`, the Potency in assay [1] is 4.86 µM (active); in [2], 10.9 µM (active); in assay [7] it was 4.86 µM (active). The Potency result in assay [8], in assay [9] and in assay [5] was “inactive” each time. The molecule was classed as inactive in [4] and in assay [6].
Turning to `O=C1CCC(c2ccc(-n3ccnc3)cc2)=NN1`, the Potency result in assay [1], in [2], in assay [7], in assay [8], in assay [3] and in [9] was “inactive” in each case. Also, in assay [5], the Potency result is “inactive”. Moreover, the result in [4] and in [6] was inactive.
For `Cc1cc(F)ccc1-c1cc(N2CC[C@@H](O)[C@H]2CO)ncc1N(C)C(=O)C(C)(C)c1cc(C(F)(F)F)cc(C(F)(F)F)c1`, the Potency entry in assay [1], in assay [9] and in assay [5] was “inactive” each time. Further, the Potency in assay [2] is 19 µM (active); in assay [7] it was 47.8 µM (active); in assay [3], 21.4 µM (active). The outcome in assay [4] and in [6] was inactive.
For `CCCCCCCCCC[N+](C)(CCCCCCCCCC)CCC[Si](OC)(OC)OC`, the Potency in assay [2] and in [7] was 48.6 µM (active) throughout. The molecule was classed as inactive in assay [4] and in assay [6]. The Potency entry in assay [9] and in [5] was “inactive” in each case.
For `CCN(CC)CC#CCOC(=O)C(O)(c1ccccc1)C1CCCCC1` (centres undefined), in assay [7], the Potency entry was “inactive”. Besides, the molecule was classed as inactive in assay [4] and in assay [6].
Regarding `CCCCCCCC/C=C\CCCCCCCC(=O)N(CCO)CCO`, the Potency result in assay [1], in [7], in assay [8], in assay [9] and in assay [5] was “inactive” in each case. The result in assay [4] and in assay [6] was inactive.
Regarding `CCCCC[C@H](O)/C=C/[C@@H]1[C@@H](C/C=C\CCCC(=O)O)[C@@H](O)C[C@H]1O`, the Potency result in [7], in assay [8], in [3] and in assay [5] was “inactive” in each case. Further, the result in assay [4] and in assay [6] was inactive.
`O=[N+]([O-])c1ccc(O)c2ncccc12`: the Potency in assay [2] was 26.6 µM (active); in assay [7], 21.1 µM (active); in assay [3] it was 6.68 µM (active). For the same molecule, the Potency result in assay [9] is “inactive”. Further, the result in assay [6] was inactive.
As to `CNCCC=C1c2ccccc2CCc2ccccc21`, the Potency result in assay [2], in assay [8], in assay [9] and in assay [5] was “inactive” each time. Moreover, the outcome in [4] and in [6] was inactive.
Regarding `CS(=O)(=O)c1ccc([C@@H](CC2CCCC2)C(=O)Nc2cnccn2)cc1Cl`, the Potency is 34.4 µM (active) in assay [8] and 61.1 µM (active) in assay [3]. The molecule was called inactive in [4] and in assay [6]. Also, the Potency entry in [9] was “inactive”.
For the molecule `c1ccc2cc3c4ccccc4c4ccccc4c3cc2c1`, the Potency result in [1], in assay [7], in assay [9] and in assay [5] was “inactive” in each case. Moreover, the result in [4] and in assay [6] was inactive.
